Source: PubChem BioAssay
SENP6 inh: blocks the human protease SENP6 | Recombinant SENP6 catalytic domain, aminoluciferin luminescence | inhibition, % at 10 µM | 330,000 compounds, 1.8% hits;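 active means inhibition above about 50% at the single tested dose, limit read from the data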
Target sequence (Q9GZR1 628-1112 limits assumed): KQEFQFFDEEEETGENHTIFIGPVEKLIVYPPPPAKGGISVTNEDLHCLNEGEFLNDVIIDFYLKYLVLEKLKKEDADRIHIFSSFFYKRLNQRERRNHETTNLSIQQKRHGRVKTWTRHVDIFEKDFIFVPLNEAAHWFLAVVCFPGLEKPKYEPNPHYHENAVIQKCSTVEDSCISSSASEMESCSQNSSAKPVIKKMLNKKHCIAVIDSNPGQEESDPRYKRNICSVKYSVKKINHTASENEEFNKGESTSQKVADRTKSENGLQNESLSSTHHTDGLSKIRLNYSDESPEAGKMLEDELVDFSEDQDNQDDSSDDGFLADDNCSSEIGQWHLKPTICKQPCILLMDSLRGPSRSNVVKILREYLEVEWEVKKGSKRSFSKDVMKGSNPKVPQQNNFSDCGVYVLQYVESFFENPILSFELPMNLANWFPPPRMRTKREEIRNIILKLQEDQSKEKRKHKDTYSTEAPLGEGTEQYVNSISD
TRAIL sens C8: caspase-8 TRAIL sensitization | NB7+C8 cells + TRAIL, ATPlite viability luminescence | inhibition (viability loss, TRAIL sensitization), % at 10 µM | 360,000 compounds, 1% hits;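 active means compounds causing at least 50% loss of cell viability in the single-dose screen, relative to plate controls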
SENP8 block-1: blocks human SENP8 cleavage of Nedd8 substrate; recombinant SENP8, Nedd8 substrate fluorescence; AID 602440; 360,000 compounds, 0.64% hits; inhibition, % at 20 µM; Q96LD8; in the data active means inhibition mostly above about 40%, no sharp cut-off; inactive means mostly below about 27%
SENP7 block: inhibitors of human SENP7 protease; recombinant SENP7, Z-RLRGG-aminoluciferin luminescence, 40 min; AID 434973; inhibition, % at 5 µM; 330,000 compounds, 1.5% hits;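 active means inhibition above about 50% at the single test dose, limit read from the data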
PPC-1+TRAIL kill: compounds killing PPC-1 cancer cells with TRAIL present (potentiator screen, no TRAIL-free arm). PPC-1 cells + TRAIL, ATPLite viability luminescence. cell killing (% activity), % at 4 µM or 5 µM. 220,000 compounds, 0.41% hits. AID 1443;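 active means cell killing above 50% in the first pass at 4 µM, then a duplicate retest at 5 µM averaging 50% or more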
SENP8 block-2: blocks the human protease SENP8. Q96LD8. purified SENP8, Z-RLRGG-aminoluciferin cleavage, luminescence. inhibition, % at 10 µM. 330,000 compounds, 1.2% hits. AID 2540; in the data active means inhibition above about 50%
Hits are given with their value; 0 = inactive; - = not tested or not shown. This is a sample that favours compounds with a hit; in the whole collection about 3% have one here.

SMILES	SENP6 inh	TRAIL sens C8	SENP8 block-1	SENP7 block	PPC-1+TRAIL kill	SENP8 block-2
Cn1c(-c2ccccc2)c(C(=O)CCl)c2ccccc21	-	92	0	-	0	-
O=C(CC1Nc2ccccc2NC1=O)c1ccccc1 (configuration not stated)	72	-	-	0	0	59
CCCCCc1cc(=O)oc2c(C(CCN3CCCCC3)c3cc(OC)c(OC)c(OC)c3)c(OC)cc(OC)c12 (configuration not stated)	0	66.5	0	0	0	0
COc1cc2c(cc1OC)-c1nnc(C)n1C(C)(C)C2	0	0	0	0	66	0
CC(C)C[C@H](NC(=O)c1nc[nH]c1C(=O)N[C@@H](CC(C)C)C(=O)OC(C)(C)C)C(=O)OC(C)(C)C	0	54.7	0	0	0	0
CCCc1cc2c(=O)c(-c3ccc4c(c3)OCCO4)coc2cc1OS(C)(=O)=O	0	0	0	0	0	0
COCCn1c(N)c(C(=O)NCC2CCCO2)c2nc3ccccc3nc21 (configuration not stated)	84.5	0	0	62.6	0	86.4
COc1ccc(NC(=O)c2ccc(=O)[nH]c2)cc1S(=O)(=O)N1CCOCC1	0	0	0	0	-	0
CC(C)c1onc(C(=O)N2CCN(c3ccc(F)cc3)CC2)c1[N+](=O)[O-]	0	65.1	0	0	-	0
Cc1ccc2nc(-c3ccccc3)nn2c1	-	76.2	0	-	-	-
Cc1nonc1C(=O)N/N=C/c1cccc(O)c1	83.6	0	0	92.2	0	86.5
CC(=O)Nc1ccc(S(=O)(=O)Nc2cccc(-n3c(C)nc4ccccc4c3=O)c2)cc1	0	0	0	0	-	0
C=CC(=O)N1C/C(=C/c2ccc(F)cc2)C(=O)/C(=C\c2ccc(F)cc2)C1	-	93	0	-	-	-
CCN1CCN(C(=O)/C=C/c2ccc(C(C)C)cc2)CC1	0	0	0	0	-	0
O=C(Nc1ccc([N+](=O)[O-])cc1)Nc1ccon1	0	0	0	0	-	0
Cc1cc(NC2=CC(=O)C(=O)c3ccccc32)no1	-	72	0	-	-	-
COCCN1C(=O)N[C@@H](c2cccs2)C(C(C)=O)=C1C	0	0	0	0	-	0
Cc1nn(Cc2noc(C(=O)NCc3ccc4c(c3)OCO4)n2)c(C)c1Br	0	0	0	0	-	0
COc1ccc(OCc2nnc(SCC(=O)Nc3nnc(C4CC4)s3)n2C)cc1	0	0	0	0	-	0
CCNC(=S)N/N=C1\C(=O)c2cccc3cccc1c23	0	0	44	0	0	0
COCc1cn(CC(=O)c2sc(NC(=O)C(C)(C)C)nc2C)nn1	-	0	0	-	-	-
O=C(Nc1ccc(O)cc1)c1ccc2c(c1)C(=O)N(Cc1ccccc1)C2=O	0	63.4	0	0	-	0
O=C(OCCC12CC3CC(CC(C3)C1)C2)c1ccc(NCc2cc(O)ccc2O)cc1	-	91.7	0	-	-	-
O=S(=O)(c1ccccc1)N(CC(O)CN1CCCC1)c1ccccc1 (configuration not stated)	0	0	0	0	-	0
CC1=NN(C(N)=S)C(=O)C1N=Nc1c(C)n(C)n(-c2ccccc2)c1=O (configuration not stated)	0	0	0	0	-	0
SMILES	SENP6 inh	TRAIL sens C8	SENP8 block-1	SENP7 block	PPC-1+TRAIL kill	SENP8 block-2
COCCNC(=O)c1onc(CSc2ccccc2F)c1C(=O)O	0	0	0	0	55	0
COc1ccc(NCc2ccc3c(c2)OCO3)cc1Cl	0	0	0	0	0	0
C=CCNC(=O)c1ccc(N(Cc2ccc(Cl)cc2)S(C)(=O)=O)cc1	0	0	0	0	-	0
COc1oc(C(=O)NC2CCCCC2)c(-c2ccc(Cl)cc2)c1S(=O)(=O)c1ccccc1	-	88.6	0	-	-	-
CCOc1ccccc1C(=O)OC(C)C(=O)Nc1ccc(S(=O)(=O)N2CCCC2)cc1 (configuration not stated)	0	0	0	0	-	0
COc1ccc(-c2cn3cccc(C)c3n2)cc1F	0	0	0	60	0	0
CCC(C)c1ccc(NC(=O)Nc2cccnc2)cc1 (configuration not stated)	0	48.8	0	0	-	0
CCOc1ccc(S(=O)(=O)N2CCCC(C(=O)N3CCOCC3)C2)cc1Cl (configuration not stated)	0	0	0	0	-	0
CCOc1ccc(NC(=O)Nc2ccc3nsnc3c2)cc1	0	0	0	0	0	0
O=C(Nc1ccc(N2CCN(Cc3ccccc3F)CC2)cc1)c1ccc([N+](=O)[O-])o1	0	89	0	0	-	0
O=C(COC(=O)C1CCN(S(=O)(=O)c2ccccc2)CC1)NC(=O)c1ccc(OC(F)F)cc1	0	0	0	0	0	0
